D2 PAM-1 = Beta-Arrestin HTS for Positive Allosteric Modulators of the Human D2 Dopamine Receptor: Potentiators. D(2) dopamine receptor (Homo sapiens), P14416. DiscoveRx D2 beta-arrestin cells, luminescence, 90 min; 100% = 57 uM dopamine signal. potentiation, % (test concentration not listed). 360,000 tested, 0.23% active. AID 624464, 2012; in the data active = potentiation above about 50%
Target sequence (P14416 whole entry, looked up): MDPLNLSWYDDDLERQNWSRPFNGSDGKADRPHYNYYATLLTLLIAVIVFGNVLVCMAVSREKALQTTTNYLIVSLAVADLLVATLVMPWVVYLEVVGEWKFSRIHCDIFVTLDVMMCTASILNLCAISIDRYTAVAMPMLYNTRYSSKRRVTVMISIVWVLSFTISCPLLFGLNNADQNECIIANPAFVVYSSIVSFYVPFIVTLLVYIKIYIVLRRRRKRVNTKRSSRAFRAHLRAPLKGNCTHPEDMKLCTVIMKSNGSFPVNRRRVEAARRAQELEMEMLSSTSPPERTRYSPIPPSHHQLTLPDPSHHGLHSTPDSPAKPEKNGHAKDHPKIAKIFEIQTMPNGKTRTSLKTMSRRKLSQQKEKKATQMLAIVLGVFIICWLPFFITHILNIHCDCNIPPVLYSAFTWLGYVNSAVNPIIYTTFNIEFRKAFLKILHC
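D2 cells co-treated with compound plus 50 nM dopamine (EC20) for 90 min at 37 deg C to detect potentiation. Beta-arrestin recruitment was read as enzyme-fragment luminescence after 1 h at ambient temperature. Full response was set by 57 uM dopamine.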
D2 PAM-2 = HTS Assay for Positive Allosteric Modulators of the Human D2 Dopamine Receptor: Primary Screen for Potentiators | HEK293 T-REx D2, calcium flux, EC20 dopamine potentiation | potentiation, % at 10 µM | 340,000 tested, 0.34% active;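 active = potentiation over 3 SD above the plate norm, cut at about 30% in these data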; note: 0% is about no effect
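Tetracycline-induced Hek293 Trex D2 cells, force-coupled to calcium, loaded with no-wash calcium dye. Compound added with 180 s kinetic read for agonism, then EC20 dopamine and a further 180 s read for potentiation.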
D2 ag-1 = Beta-Arrestin HTS for Positive Allosteric Modulators of the Human D2 Dopamine Receptor: Agonists. AID 624465, 2012. activation, % (no concentration beside the values). 360,000 tested, 0.084% active. DiscoveRx PathHunter D2 beta-arrestin, luminescence, 90 min; 100% = 57 uM dopamine signal; in the data active = activation above about 40%
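DiscoveRx PathHunter D2 beta-arrestin cells (2,100/well) attached overnight, then compound-stimulated 90 min at 37 C in HBSS/10 mM HEPES/0.1% Tween-20 buffer; beta-galactosidase complementation read by luminescence after 1 h at ambient temperature. Dopamine 57 uM final (EC100) as control.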
D2 ag-2 = HTS Assay for Allosteric Agonists of the Human D2 Dopamine Receptor: Primary Screen for Agonists; HEK293 T-REx D2 cells, calcium flux agonist mode; activation, % at 2 µM; D(2) dopamine receptor (Homo sapiens), P14416; 340,000 tested, 0.53% active;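 active = activation over 3 SD above normal in the single-dose calcium agonist read, cut at about 30% in these data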; note: 0% is about no effect
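Agonism is scored from calcium flux in a force-coupled, inducible HEK293 cell line expressing D2, read kinetically for 180 s after compound addition against dopamine controls.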
D2 antag = HTS Assay for Allosteric Antagonists of the Human D2 Dopamine Receptor: Primary Screen for Antagonists; D(2) dopamine receptor (Homo sapiens), P14416; HEK293 TREx D2 cells, calcium flux, dopamine EC80; inhibition, % at 10 µM; 340,000 tested, 2% active; AID 485344, 2010; in the data active = inhibition above about 30%; inactive = below that, where a call was filed; note: 0% is about no effect
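Calcium mobilization kinetics were recorded at 1 s intervals in tetracycline-induced HEK293 T-REx D2 cells, first for 180 s after compound addition and then 180 s after EC80 dopamine.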
Starred values were filed as active, the others as inactive; u = inconclusive; x = not tested or not shown. Hits are enriched below; roughly 2.4% of the tested compounds scored in any of these assays.

SMILES | D2 PAM-1 | D2 PAM-2 | D2 ag-1 | D2 ag-2 | D2 antag
CCC1CCCCN1Cc1cn2c(-c3ccc(Br)cc3)nnc2s1 (stereo not given) | x | -3 | x | 0 | x
CC(=O)NCCC(=O)Nc1cc(S(=O)(=O)N2CCCCC2)ccc1N1CCN(C)CC1 | -11 | -2 | -2 | 1 | -2
CN(CCOc1ccc(Cl)c(Cl)c1)Cc1ccccc1 | -4 | -25 | -3 | 0 | 65*
COc1ccc(/C=N/NC(=O)C[n+]2ccccc2)c(OC)c1OC | -27 | -27 | -3 | 0 | 35*
Cc1csc(=O)n1CCC(=O)OCC(=O)Nc1ccc(S(N)(=O)=O)cc1 | 1 | 2 | 0 | -1 | 54*
N#Cc1c2c(c(Nc3ccc(O)cc3)n3c1nc1ccccc13)CCC2 | 68* | 17 | u | -1 | 14
CSc1nn(Cc2ccc(Br)cc2)c(N(C(C)=O)C(C)=O)c1S(=O)(=O)c1ccccc1 | x | -2 | x | 1 | x
COC(=O)c1cc(C(=O)c2ccc(Cl)cc2Cl)cn1C | 10 | 38* | -1 | 1 | 1
CN1CCN(C(c2cccs2)c2nnnn2Cc2ccc(F)cc2)CC1 (stereo not given) | 0 | 8 | -3 | 0 | 42*
Cc1ccc(CSc2sc(C(=O)c3ccccc3)c(N)c2C#N)cc1 | 21 | -3 | -4 | 0 | 18
CCc1cc2ccc(OC)cc2nc1SCC(=O)Nc1cc(C)on1 | -14 | 3 | -1 | 0 | -12
CC(C)c1ccc(OCC(=O)Nc2c3c(nn2C(C)(C)C)CS(=O)(=O)C3)cc1 | 57* | 13 | 10 | -1 | 4
COc1cc(Cl)c(C)cc1NC(=O)COC(=O)C1=COCCO1 | -6 | -9 | -5 | -1 | 32*
CC(C)(C)OC(=O)N1CCC(c2c(C(=O)N3CCN(c4ccccc4F)CC3)cnn2C(C)(C)C)CC1 | x | -5 | x | 0 | x
Cc1ccc2[nH]c3c(=O)n(CC(=O)NCCCN4CCN(c5ccc(F)cc5)CC4)ncc3c2c1 | -30 | -6 | -3 | 0 | 63*
CCOc1ccc(C(C)NC(=S)NC2CCCCC2)cc1OCC (stereo not given) | -12 | -6 | -4 | -1 | 41*
COC(=O)c1c(NC(=O)CN2C(=O)NC3(CCC(C)CC3)C2=O)sc2c1CCC2 (stereo not given) | -1 | -16 | 2 | 0 | -13
CCOc1ccccc1NC(=O)C(=O)NCCc1sc(-c2cccc(F)c2)nc1C | x | 20 | x | 1 | x
C/C=C(\C)CN1CCc2cc(OC)c(OC)cc2C1 | -15 | 31* | 1 | 0 | -5
O=C(O)CC1c2ccccc2CCN1C(=O)Nc1cc(Cl)ccc1Cl (stereo not given) | x | 0 | x | 0 | x
COc1ccc(-n2c(SCC(=O)NCc3ccccc3)nc3c([nH]c4ccccc43)c2=O)cc1 | x | 1 | x | 0 | x
Cc1ccc([N+](=O)[O-])cc1Nc1nc(N2CCCC2)nc(N2CCCC2)n1 | -4 | 11 | -4 | 1 | 35*
O=[N+]([O-])c1cc([N+](=O)[O-])c(Oc2cc(F)ccc2F)cc1NN1CCCCC1 | -1 | -9 | -2 | -1 | -3
CCc1cccc(C)c1NC(=O)C1CCN(S(=O)(=O)Cc2ccccc2)CC1 | x | -2 | x | 1 | x
Cc1ccc(-c2nn(-c3ccccc3)cc2CNCc2ccccc2)cc1 | -21 | -38 | 2 | 0 | 51*
CCOc1ccc(CN(CCc2ccc3c(c2)OCO3)Cc2cc(OC)cc(OC)c2)cc1 | x | -20 | x | 19 | x
